Experimental data reported in paper PMC12864922, “TDP-43 directly inhibits mRNA accumulation in neurites through modulation of mRNA stability”.
Whole data set: some 9,900 sequences, median “r (bound/input frequency ratio)” near 0.7, cut for the highest 2% near 6.5. The full list was thinned out, with the highest values kept by preference.

B1: ENSMUSG00000043670.215|Diras1 (ssRNA)
RNA: GGGAGUUCUACAGUCCGACGAUCGCUUCGAUAUCCGCAUGCUAGUGUCUGUCUUGGGAUGGGGUGUUCUUGCACCACUUUGUGUUCUUAGUGAGACCACAGUGUAAGUGGCCGUGUGUGUGUGUGGGGGGGGGCACCUAGACAUUGUGGUGUGUCUGUAUGGCUCUGUGUUUUCAGGGGUGGGUGACACAGGCCUGUCUGAUGAGCACCAGGUCUGUUCCAGGCUGUGGCAAGCUGGCUCCUGGCUCAGAAGUGACAAAGCUGCAGUACAGAGGCCUCAGUGUGAGGUCAUCACCUCACAGUGCUCUUGCGGUCGCACUAGUGUGGAAUUCUCGGGUGUCAAGG
B2: ENSMUSG00000043670.208|Diras1 (ssRNA)
RNA: GGGAGUUCUACAGUCCGACGAUCGCUUCGAUAUCCGCAUGCUAUUAGAAUUCUGUGUUUAUGUGCCUGUGUGUGUGGAUGGGUGUGUGUCUGUCUUGGGAUGGGGUGUUCUUGCACCACUUUGUGUUCUUAGUGAGACCACAGUGUAAGUGGCCGUGUGUGUGUGUGGGGGGGGGCACCUAGACAUUGUGGUGUGUCUGUAUGGCUCUGUGUUUUCAGGGGUGGGUGACACAGGCCUGUCUGAUGAGCACCAGGUCUGUUCCAGGCUGUGGCAAGCUGGCUCCUGGCUCAGAAGUGACAAAGCCUCUUGCGGUCGCACUAGUGUGGAAUUCUCGGGUGUCAAGG
B3: ENSMUSG00000043670.207|Diras1 (ssRNA)
RNA: GGGAGUUCUACAGUCCGACGAUCGCUUCGAUAUCCGCAUGCUAGGUGACUUAGAAUUCUGUGUUUAUGUGCCUGUGUGUGUGGAUGGGUGUGUGUCUGUCUUGGGAUGGGGUGUUCUUGCACCACUUUGUGUUCUUAGUGAGACCACAGUGUAAGUGGCCGUGUGUGUGUGUGGGGGGGGGCACCUAGACAUUGUGGUGUGUCUGUAUGGCUCUGUGUUUUCAGGGGUGGGUGACACAGGCCUGUCUGAUGAGCACCAGGUCUGUUCCAGGCUGUGGCAAGCUGGCUCCUGGCUCAGAAGUGACUCUUGCGGUCGCACUAGUGUGGAAUUCUCGGGUGUCAAGG
B4: ENSMUSG00000043670.203|Diras1|6:10;40:44;54:63;69:76;109:113;142:154;178:183;186:190;195:199 (ssRNA)
RNA: GGGAGUUCUACAGUCCGACGAUCGCUUCGAUAUCCGCAUGCUAGGGCCACACACCCACCCAGAUGAGGGUGACUUAGAAUUCACACAUUAUGUGCCACACACACACGAUGGCACACACACUGUCUUGGGAUGGGGUGUUCUUGCACCACUUACACAUCUUAGUGAGACCACAGUGUAAGUGGCCCACACACACACACGGGGGGGGCACCUAGACAUUGUGCACACACUCAUACGCUCACACAUUUCAGGGGUGGGUGACACAGGCCUGUCUGAUGAGCACCAGGUCUGUUCCAGGCUGUGGCACUCUUGCGGUCGCACUAGUGUGGAAUUCUCGGGUGUCAAGG
B5: ENSMUSG00000043670.198|Diras1 (ssRNA)
RNA: GGGAGUUCUACAGUCCGACGAUCGCUUCGAUAUCCGCAUGCUAGAGACUGUCCAGGAGACUUGAGUGGCUCCUGGGCCUGUGUCCCACCCAGAUGAGGGUGACUUAGAAUUCUGUGUUUAUGUGCCUGUGUGUGUGGAUGGGUGUGUGUCUGUCUUGGGAUGGGGUGUUCUUGCACCACUUUGUGUUCUUAGUGAGACCACAGUGUAAGUGGCCGUGUGUGUGUGUGGGGGGGGGCACCUAGACAUUGUGGUGUGUCUGUAUGGCUCUGUGUUUUCAGGGGUGGGUGACACAGGCCUGUCUGACUCUUGCGGUCGCACUAGUGUGGAAUUCUCGGGUGUCAAGG
B6: ENSMUSG00000043670.212|Diras1 (ssRNA)
RNA: GGGAGUUCUACAGUCCGACGAUCGCUUCGAUAUCCGCAUGCUAGUGUGUGUGGAUGGGUGUGUGUCUGUCUUGGGAUGGGGUGUUCUUGCACCACUUUGUGUUCUUAGUGAGACCACAGUGUAAGUGGCCGUGUGUGUGUGUGGGGGGGGGCACCUAGACAUUGUGGUGUGUCUGUAUGGCUCUGUGUUUUCAGGGGUGGGUGACACAGGCCUGUCUGAUGAGCACCAGGUCUGUUCCAGGCUGUGGCAAGCUGGCUCCUGGCUCAGAAGUGACAAAGCUGCAGUACAGAGGCCUCAGUGUGACUCUUGCGGUCGCACUAGUGUGGAAUUCUCGGGUGUCAAGG
B7: ENSMUSG00000043670.205|Diras1 (ssRNA)
RNA: GGGAGUUCUACAGUCCGACGAUCGCUUCGAUAUCCGCAUGCUACACCCAGAUGAGGGUGACUUAGAAUUCUGUGUUUAUGUGCCUGUGUGUGUGGAUGGGUGUGUGUCUGUCUUGGGAUGGGGUGUUCUUGCACCACUUUGUGUUCUUAGUGAGACCACAGUGUAAGUGGCCGUGUGUGUGUGUGGGGGGGGGCACCUAGACAUUGUGGUGUGUCUGUAUGGCUCUGUGUUUUCAGGGGUGGGUGACACAGGCCUGUCUGAUGAGCACCAGGUCUGUUCCAGGCUGUGGCAAGCUGGCUCCUGCUCUUGCGGUCGCACUAGUGUGGAAUUCUCGGGUGUCAAGG
B8: ENSMUSG00000043670.210|Diras1 (ssRNA)
RNA: GGGAGUUCUACAGUCCGACGAUCGCUUCGAUAUCCGCAUGCUAGUUUAUGUGCCUGUGUGUGUGGAUGGGUGUGUGUCUGUCUUGGGAUGGGGUGUUCUUGCACCACUUUGUGUUCUUAGUGAGACCACAGUGUAAGUGGCCGUGUGUGUGUGUGGGGGGGGGCACCUAGACAUUGUGGUGUGUCUGUAUGGCUCUGUGUUUUCAGGGGUGGGUGACACAGGCCUGUCUGAUGAGCACCAGGUCUGUUCCAGGCUGUGGCAAGCUGGCUCCUGGCUCAGAAGUGACAAAGCUGCAGUACAGAGCUCUUGCGGUCGCACUAGUGUGGAAUUCUCGGGUGUCAAGG
B9: ENSMUSG00000043670.209|Diras1 (ssRNA)
RNA: GGGAGUUCUACAGUCCGACGAUCGCUUCGAUAUCCGCAUGCUAUUCUGUGUUUAUGUGCCUGUGUGUGUGGAUGGGUGUGUGUCUGUCUUGGGAUGGGGUGUUCUUGCACCACUUUGUGUUCUUAGUGAGACCACAGUGUAAGUGGCCGUGUGUGUGUGUGGGGGGGGGCACCUAGACAUUGUGGUGUGUCUGUAUGGCUCUGUGUUUUCAGGGGUGGGUGACACAGGCCUGUCUGAUGAGCACCAGGUCUGUUCCAGGCUGUGGCAAGCUGGCUCCUGGCUCAGAAGUGACAAAGCUGCAGUCUCUUGCGGUCGCACUAGUGUGGAAUUCUCGGGUGUCAAGG
B10: ENSMUSG00000043670.203|Diras1 (ssRNA)
RNA: GGGAGUUCUACAGUCCGACGAUCGCUUCGAUAUCCGCAUGCUAGGGCCUGUGUCCCACCCAGAUGAGGGUGACUUAGAAUUCUGUGUUUAUGUGCCUGUGUGUGUGGAUGGGUGUGUGUCUGUCUUGGGAUGGGGUGUUCUUGCACCACUUUGUGUUCUUAGUGAGACCACAGUGUAAGUGGCCGUGUGUGUGUGUGGGGGGGGGCACCUAGACAUUGUGGUGUGUCUGUAUGGCUCUGUGUUUUCAGGGGUGGGUGACACAGGCCUGUCUGAUGAGCACCAGGUCUGUUCCAGGCUGUGGCACUCUUGCGGUCGCACUAGUGUGGAAUUCUCGGGUGUCAAGG

What follows are binders tested against TDP-43 (Homo sapiens, UniProt Q13148 1-414) (assay: RNA Bind-n-Seq with designed 260-mer pool; 25 mM Tris-HCl, 150 mM KCl, 3 mM MgCl2, BSA (printed 500 mg/mL), 20 units/mL SUPERase IN; pH not stated; 500 nM RNA pool, 1 h, 4 C; TDP-43 5, 50, 500 nM; high values mean tight binding). Details: protein: recombinant; tags: SBP (GST cleaved off with PreScission; pGEX-GST-SBP).
Summary of the method: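 Binding (R) is the ratio of each oligo's mapped-read-normalized abundance in the bound fraction to its abundance in the input. To obtain it, SBP-tagged recombinant TDP-43 (5, 50 or 500 nM) on streptavidin beads was incubated with 500 nM of an in vitro-transcribed 260-nt 3′ UTR oligo pool for 1 h at 4 °C in 25 mM Tris-HCl, 150 mM KCl, 3 mM MgCl2, BSA and SUPERase IN. The RNA retained after washing was released with biotin, then reverse transcribed, amplified by PCR and sequenced.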

TDP-43, sequence (Q13148 whole entry): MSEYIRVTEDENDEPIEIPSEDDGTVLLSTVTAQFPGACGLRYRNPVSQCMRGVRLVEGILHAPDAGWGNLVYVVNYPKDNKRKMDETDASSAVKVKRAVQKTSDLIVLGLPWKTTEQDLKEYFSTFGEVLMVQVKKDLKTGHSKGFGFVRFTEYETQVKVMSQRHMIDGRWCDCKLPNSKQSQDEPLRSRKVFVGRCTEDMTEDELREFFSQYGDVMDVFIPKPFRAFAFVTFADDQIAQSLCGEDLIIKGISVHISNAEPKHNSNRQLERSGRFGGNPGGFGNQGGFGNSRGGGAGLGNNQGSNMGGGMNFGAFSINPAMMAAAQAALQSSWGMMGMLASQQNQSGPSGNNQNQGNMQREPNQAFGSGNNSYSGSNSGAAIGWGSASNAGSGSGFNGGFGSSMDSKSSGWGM

Row | Binder | binding signal
1 | B1 | 3.25 R (bound/input frequency ratio)
2 | B2 | 7.79 R (bound/input frequency ratio)
3 | B3 | 8.86 R (bound/input frequency ratio)
4 | B4 | 1.5 R (bound/input frequency ratio)
5 | B5 | 4.93 R (bound/input frequency ratio)
6 | B6 | 6.14 R (bound/input frequency ratio)
7 | B7 | 7.36 R (bound/input frequency ratio)
8 | B8 | 5.7 R (bound/input frequency ratio)
9 | B9 | 5.23 R (bound/input frequency ratio)
10 | B10 | 7.32 R (bound/input frequency ratio)
